# Measured values: the supplement of paper PMC9262897, “Low-cost anti-mycobacterial drug discovery using engineered E. coli” (Nature Communications, 2022)
# Where a name gives a salt, the structure may show the parent alone. ± gives the standard deviation of the averaged measurements.
# Key:
# Assay in all cases: growth (OD600 after 10 h); higher = more growth (less inhibition)
# [1] = system: E. coli TESEC Alr+ wild-type control; settings: compound 0.1 mM; raw OD600 reference: median of DMSO wells 0.241, cell-free background 0.041
# Method: (§1)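 TESEC Mtb Alr E. coli, or the Alr+ wild-type control, in 384-well plates with Prestwick library compounds at 0.1 mM and 1% DMSO, across arabinose induction levels of 1E3 to 1E7 nM. Growth is read as OD600 after 10 h at 37 °C in triplicate biological replicates.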
# [2] = system: E. coli TESEC Mtb Alr; settings: compound 0.1 mM
# Method: as §1
# [3] = system: E. coli TESEC Mtb Asd; settings: compound 0.1 mM
# Method: (§2)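 TESEC E. coli strains in which the native enzyme is deleted and replaced by arabinose-inducible Mtb Asd, DapB, CysH or TrpD, each grown in its selective medium. Strains were screened against the Prestwick library at 0.1 mM and 1% DMSO in 384-well format at low and high arabinose induction. Growth is read as OD600 after 10 h in triplicate.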
# [4] = system: E. coli TESEC Mtb DapB; settings: compound 0.1 mM
# Method: as §2
# [5] = system: E. coli TESEC Alr+ wild-type control; settings: compound 0.1 mM; raw OD600 reference: median of DMSO wells 0.49, cell-free background 0.052
# Method: (§3)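 TESEC Mtb Alr E. coli (ΔaraC ΔtolC ΔentC Δalr ΔdadX, arabinose-inducible Mtb Alr) or the Alr+ wild-type control strain, grown in defined M9-fructose medium without D-alanine in 96-well plates with Prestwick library compounds at 0.1 mM and 1% DMSO. Low Alr induction is 0.1 µM arabinose and high induction is 10 mM arabinose.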
# [6] = system: E. coli TESEC Mtb Alr; settings: compound 0.1 mM; remark: listed apart in the source
# Method: as §3
# [7] = arabinose 1000 nM, raw OD600 reference: median of DMSO wells 0.294, cell-free background 0.041
# [8] = arabinose 10000 nM, raw OD600 reference: median of DMSO wells 0.264, cell-free background 0.041
# [9] = arabinose 100000 nM, raw OD600 reference: median of DMSO wells 0.201, cell-free background 0.041
# [10] = arabinose 1000000 nM, raw OD600 reference: median of DMSO wells 0.193, cell-free background 0.041
# [11] = arabinose 10000000 nM, raw OD600 reference: median of DMSO wells 0.146, cell-free background 0.041
# [12] = arabinose induction (level): High, raw OD600 reference: median of DMSO wells 0.331, cell-free background 0.041
# [13] = arabinose induction (level): Low, raw OD600 reference: median of DMSO wells 0.417, cell-free background 0.041
# [14] = arabinose induction (level): High, raw OD600 reference: median of DMSO wells […], cell-free background 0.041
# [15] = arabinose induction (level): Low, raw OD600 reference: median of DMSO wells 0.227, cell-free background 0.041
# [16] = arabinose 100 nM, raw OD600 reference: median of DMSO wells 0.413, cell-free background 0.052
# [17] = arabinose 10000000 nM, raw OD600 reference: median of DMSO wells […], cell-free background 0.052
smiles,measurement,setting,value
CNCCCN1c2ccccc2CCc2ccccc21 [Desipramine hydrochloride],growth,[1],0.184 ± 0.0044
same,growth,[2]; [7],0.228 ± 0.021
same,growth,[2]; [8],0.275 ± 0.013
same,growth,[2]; [9],0.199 ± 0.021
same,growth,[2]; [10],0.1277 ± 0.00069
same,growth,[2]; [11],0.168 ± 0.0031
same,growth,[3]; [12],0.157 ± 0.011
same,growth,[3]; [13],0.222 ± 0.03
same,growth,[4]; [14],0.171 ± 0.014
same,growth,[4]; [15],0.202 ± 0.0094
same,growth,[5],0.578 ± 0.053
same,growth,[6]; [16],0.403 ± 0.01
same,growth,[6]; [17],0.287 ± 0.011
CCCCc1cc2ccccc2c(OCCN(C)C)n1 [Dimethisoquin hydrochloride],growth,[1],0.177 ± 0.0065
same,growth,[2]; [7],0.182 ± 0.0035
same,growth,[2]; [8],0.162 ± 0.0045
same,growth,[2]; [9],0.199 ± 0.0029
same,growth,[2]; [10],0.0689 ± 0.0025
same,growth,[2]; [11],0.1567 ± 0.0013
same,growth,[3]; [12],0.154 ± 0.0042
same,growth,[3]; [13],0.171 ± 0.015
same,growth,[4]; [14],0.167 ± 0.014
same,growth,[4]; [15],0.184 ± 0.012
same,growth,[5],0.444 ± 0.022
same,growth,[6]; [16],0.3984 ± 0.0029
same,growth,[6]; [17],0.308 ± 0.011
CCCCCCCCCCCCCCCC[N+](C)(C)CCN(Cc1ccc(OC)cc1)c1ncccn1 [Thonzonium bromide],growth,[1],0.0453 ± 0.0014
same,growth,[2]; [7],0.08477 ± 0.00045
same,growth,[2]; [8],0.0958 ± 0.0043
same,growth,[2]; [9],0.0909 ± 0.0047
same,growth,[2]; [10],0.0447 ± 0.003
same,growth,[2]; [11],0.0932 ± 0.0021
same,growth,[3]; [12],0.0571 ± 0.0024
same,growth,[3]; [13],0.059 ± 0.0013
same,growth,[4]; [14],0.05637 ± 0.00046
same,growth,[4]; [15],0.0589 ± 0.002
same,growth,[5],0.0464 ± 0.00035
same,growth,[6]; [16],0.226 ± 0.15
same,growth,[6]; [17],0.112 ± 0.01
COc1cc(C)c(/C=C/C(C)=C/C=C/C(C)=C/C(=O)O)c(C)c1C [Acitretin],growth,[1],0.227 ± 0.0077
same,growth,[2]; [7],0.276 ± 0.0084
same,growth,[2]; [8],0.127 ± 0.0023
same,growth,[2]; [9],0.228 ± 0.03
same,growth,[2]; [10],0.06247 ± 0.00031
same,growth,[2]; [11],0.162 ± 0.0072
same,growth,[3]; [12],0.137 ± 0.015
same,growth,[3]; [13],0.145 ± 0.0072
same,growth,[4]; [14],0.153 ± 0.0019
same,growth,[4]; [15],0.1772 ± 0.00061
same,growth,[5],0.34 ± 0.0082
same,growth,[6]; [16],0.369 ± 0.0094
same,growth,[6]; [17],0.199 ± 0.02
C[C@]12C=CC(=O)C=C1CC[C@@H]1[C@@H]2C(=O)C[C@@]2(C)[C@H]1CC[C@]2(O)C(=O)CO [Prednisone],growth,[1],0.221 ± 0.01
same,growth,[2]; [7],0.298 ± 0.017
same,growth,[2]; [8],0.256 ± 0.0052
same,growth,[2]; [9],0.203 ± 0.012
same,growth,[2]; [10],0.173 ± 0.0063
same,growth,[2]; [11],0.162 ± 0.0056
same,growth,[3]; [12],0.237 ± 0.029
same,growth,[3]; [13],0.414 ± 0.042
same,growth,[4]; [14],0.185 ± 0.0094
same,growth,[4]; [15],0.267 ± 0.014
same,growth,[5],0.479 ± 0.044
same,growth,[6]; [16],0.412 ± 0.005
same,growth,[6]; [17],0.352 ± 0.019
COc1ccc(NS(=O)(=O)c2ccc(N)cc2)nn1 [Sulfamethoxypyridazine],growth,[1],0.2402 ± 0.0024
same,growth,[2]; [7],0.296 ± 0.011
same,growth,[2]; [8],0.236 ± 0.0055
same,growth,[2]; [9],0.226 ± 0.024
same,growth,[2]; [10],0.181 ± 0.0072
same,growth,[2]; [11],0.141 ± 0.0061
same,growth,[3]; [12],0.355 ± 0.042
same,growth,[3]; [13],0.393 ± 0.016
same,growth,[4]; [14],0.203 ± 0.012
same,growth,[4]; [15],0.22 ± 0.01
same,growth,[5],0.459 ± 0.011
same,growth,[6]; [16],0.408 ± 0.0075
same,growth,[6]; [17],0.367 ± 0.018
CO[C@@H]1[C@@H](OC(N)=O)[C@@H](O)[C@H](Oc2ccc3c(O)c(NC(=O)c4ccc(O)c(CC=C(C)C)c4)c(=O)oc3c2C)OC1(C)C [Novobiocin sodium salt],growth,[1],0.0431 ± 0.00086
same,growth,[2]; [7],0.0437 ± 0.0029
same,growth,[2]; [8],0.0409 ± 0.0007
same,growth,[2]; [9],0.0461 ± 0.0025
same,growth,[2]; [10],0.0415 ± 0.00082
same,growth,[2]; [11],0.0423 ± 0.00026
same,growth,[3]; [12],0.0533 ± 0.0015
same,growth,[3]; [13],0.0535 ± 0.0063
same,growth,[4]; [14],0.05077 ± 0.0005
same,growth,[4]; [15],0.0501 ± 0.00055
same,growth,[5],0.0556 ± 0.0007
same,growth,[6]; [16],0.0617 ± 0.0036
same,growth,[6]; [17],0.052 ± 0.0006
NC(=O)c1cccnc1 [Nicotinamide],growth,[1],0.2773 ± 0.0019
same,growth,[2]; [7],0.335 ± 0.0062
same,growth,[2]; [8],0.302 ± 0.0031
same,growth,[2]; [9],0.263 ± 0.014
same,growth,[2]; [10],0.238 ± 0.014
same,growth,[2]; [11],0.155 ± 0.0058
same,growth,[3]; [12],0.447 ± 0.0077
same,growth,[3]; [13],0.45 ± 0.033
same,growth,[4]; [14],0.214 ± 0.01
same,growth,[4]; [15],0.258 ± 0.043
same,growth,[5],0.509 ± 0.11
same,growth,[6]; [16],0.43 ± 0.024
same,growth,[6]; [17],0.453 ± 0.0089
COC(=O)C1=C(C)NC(C)=C(C(=O)OC2CCCN(Cc3ccccc3)C2)C1c1cccc([N+](=O)[O-])c1 (stereo unspecified) [Benidipine hydrochloride],growth,[1],0.184 ± 0.005
same,growth,[2]; [7],0.148 ± 0.005
same,growth,[2]; [8],0.177 ± 0.012
same,growth,[2]; [9],0.168 ± 0.011
same,growth,[2]; [10],0.107 ± 0.0056
same,growth,[2]; [11],0.119 ± 0.024
same,growth,[3]; [12],0.162 ± 0.0021
same,growth,[3]; [13],0.157 ± 0.0085
same,growth,[4]; [14],0.17 ± 0.022
same,growth,[4]; [15],0.192 ± 0.016
same,growth,[5],0.295 ± 0.015
same,growth,[6]; [16],0.353 ± 0.018
same,growth,[6]; [17],0.122 ± 0.028
CCN(Cc1ccncc1)C(=O)C(CO)c1ccccc1 (stereo unspecified) [Tropicamide],growth,[1],0.24 ± 0.0069
same,growth,[2]; [7],0.308 ± 0.02
same,growth,[2]; [8],0.266 ± 0.0032
same,growth,[2]; [9],0.212 ± 0.027
same,growth,[2]; [10],0.174 ± 0.0051
same,growth,[2]; [11],0.158 ± 0.0048
same,growth,[3]; [12],0.289 ± 0.021
same,growth,[3]; [13],0.416 ± 0.022
same,growth,[4]; [14],0.19 ± 0.0057
same,growth,[4]; [15],0.249 ± 0.054
same,growth,[5],0.527 ± 0.08
same,growth,[6]; [16],0.413 ± 0.013
same,growth,[6]; [17],0.33 ± 0.0058
CC/C(=C(/CC)c1ccc(O)cc1)c1ccc(O)cc1 [Diethylstilbestrol],growth,[1],0.0422 ± 0.0023
same,growth,[2]; [7],0.04 ± 0.0015
same,growth,[2]; [8],0.0413 ± 0.0044
same,growth,[2]; [9],0.0436 ± 0.0041
same,growth,[2]; [10],0.0394 ± 0.00096
same,growth,[2]; [11],0.0457 ± 0.0042
same,growth,[3]; [12],0.169 ± 0.011
same,growth,[3]; [13],0.0743 ± 0.016
same,growth,[4]; [14],0.171 ± 0.013
same,growth,[4]; [15],0.198 ± 0.012
same,growth,[5],0.0495 ± 0.0011
same,growth,[6]; [16],0.0551 ± 0.0059
same,growth,[6]; [17],0.0557 ± 0.0043
CC(COc1ccccc1)NC(C)C(O)c1ccc(O)cc1 (stereo unspecified) [Isoxsuprine hydrochloride],growth,[1],0.224 ± 0.0098
same,growth,[2]; [7],0.29 ± 0.014
same,growth,[2]; [8],0.256 ± 0.003
same,growth,[2]; [9],0.183 ± 0.011
same,growth,[2]; [10],0.156 ± 0.0029
same,growth,[2]; [11],0.157 ± 0.0078
same,growth,[3]; [12],0.25 ± 0.081
same,growth,[3]; [13],0.402 ± 0.079
same,growth,[4]; [14],0.202 ± 0.042
same,growth,[4]; [15],0.271 ± 0.028
same,growth,[5],0.5 ± 0.066
same,growth,[6]; [16],0.413 ± 0.0062
same,growth,[6]; [17],0.34 ± 0.02
